Rows were chosen to be rich in hits. Some 21% of all compounds tested hit in one or more screens of this group.
RORg inh: inhibitors of mouse ROR gamma transcriptional activity. P51450. Drosophila S2 Gal4-RORgamma UAS-luciferase reporter, 20 h. Potency, µM (top dose mostly 53.6 µM), inactives show top-dose activity change, negative = inhibition, most hits filed as inhibitors. actives 5.4% (n = 310,000); also: potency is read from the fitted curve at half-maximal effect; nearly all actives have a fitted effect of over 60% in size
Target sequence (P51450 whole entry, looked up, the tested form may be a part): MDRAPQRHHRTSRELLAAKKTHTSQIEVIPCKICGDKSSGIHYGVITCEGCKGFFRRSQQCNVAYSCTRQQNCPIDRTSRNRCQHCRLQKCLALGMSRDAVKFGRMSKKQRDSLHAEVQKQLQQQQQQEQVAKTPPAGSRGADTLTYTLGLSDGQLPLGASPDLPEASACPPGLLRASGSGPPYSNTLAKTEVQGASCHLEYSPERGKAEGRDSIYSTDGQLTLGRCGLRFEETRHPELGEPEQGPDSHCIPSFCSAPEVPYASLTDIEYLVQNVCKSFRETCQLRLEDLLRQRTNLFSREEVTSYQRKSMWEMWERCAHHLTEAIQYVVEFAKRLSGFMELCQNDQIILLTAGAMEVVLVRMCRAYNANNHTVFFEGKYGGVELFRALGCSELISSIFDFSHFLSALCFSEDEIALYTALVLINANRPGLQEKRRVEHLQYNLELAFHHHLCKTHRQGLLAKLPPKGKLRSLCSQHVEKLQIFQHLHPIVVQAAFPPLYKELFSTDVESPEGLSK
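Stable Schneider cell line, Gal4 DNA-binding domain fused to ROR gamma, UAS-luciferase. Cmpd 1 hr RT → CuSO4 700 uM final → 20 hr RT → luciferase reagent 10 min → luminescence.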
IL1B secr inh: inflammasome signaling inhibition, IL-1 beta readout. actives 4.7% (n = 360,000). AID 743279. activity change, % at 57.5 µM. THP-1 LPS/ATP IL-1B secretion, AlphaLISA, 16 h; hits give low values; in the data active = activity change below about -50%; inconclusive = mostly about -30% to -49%
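THP-1 cells pretreated 1 hr with compounds (up to 57.5 uM final), then stimulated with LPS (250 ng/mL final) plus ATP (1.25 mM final); secreted IL-1B measured by AlphaLISA after 16 hr, decreased signal indicating inhibition.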
TDP1 cell noCPT: qHTS for Inhibitors of human tyrosyl-DNA phosphodiesterase 1 (TDP1): qHTS in cells in absence of CPT | DT40 Tdp1-/- hTDP1 cells, no CPT, ATP luminescence, 48 h | Potency, µM (top dose mostly 46.2 µM), for inactives: at the highest dose activity change, negative = growth inhibition, usual class: inhibitors | actives 15% (n = 420,000); also: potency is read from the fitted curve at half-maximal effect; nearly all actives have a fitted effect of over 55% in size
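Seeded 400 DT40-hTDP1 cells/well (vehicle DMSO, no 20 nM CPT); pinned compounds; ≥48 hr at 37 °C; CellTiter-Glo luminescence as viability measure.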
Gal4-VP16 FLuc: inhibits Gal4-VP16 luciferase reporter, ROR gamma counter-screen | Potency, µM (top dose mostly 53.6 µM), for the others: at the top dose activity, negative = inhibition, hits mostly inhibitors | actives 3.5% (n = 310,000) | AID 2546 | Drosophila S2 Gal4-VP16 UAS-luciferase, luminescence, 20 h;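 also: Gal4-VP16 expression switched on by copper sulfate through the metallothionein promoter; potency is read from the fitted curve at half-maximal effect; nearly all actives have a fitted effect of over 50% in size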
ELG1 repair inh: inhibitors of ELG1-dependent DNA repair in HEK293T cells | actives 2.3% (n = 330,000) | HEK293T ELG1-luciferase reporter, luminescence, 16 h; DNA damage induced by 5-fluorouridine | Potency, µM (highest dose often 46.1 µM), inactives show at the top dose activity change, negative = inhibition, usual class: inhibitors; also: potency is read from the fitted curve at half-maximal effect; nearly all actives have a fitted effect of over 55% in size
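Luminescence from the luciferase reporter, measured 30 min after ONE-Glo reagent at room temperature, was the read-out. Beforehand, 2,000 cells per well were exposed for 16 hr at 37 °C to 5-fluorouridine together with compound or vehicle.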
TDP1 cell CPT: growth inhibition of DT40 Tdp1-/-;hTDP1 cells with camptothecin (screen for TDP1 inhibitors); chicken DT40 Tdp1-/-;hTDP1 cells + 20 nM CPT, ATP luminescence, 48 h; Potency, µM (titrated, usually from 46.2 µM), for inactives: top-dose activity change, negative = growth inhibition, actives largely listed as inhibitors; actives 12% (n = 420,000); AID 686979; also: potency is read from the fitted curve at half-maximal effect; nearly all actives have a fitted effect of over 55% in size
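Cell growth measured by CellTiter-Glo luminescence after a minimum 48 h, 37 C compound exposure with 20 nM CPT in Tdp1-knockout DT40 cells stably expressing hTDP1, seeded 400/well; qHTS titration format.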
* marks the source's active call; other numbers are inactive results; ? = inconclusive; / = no result given; [ ] = remark or other dose. Unless noted, calls follow the shape of the dose curve; as a rule, active = well fitted curve in the direction sought with a large enough effect; inconclusive = small, poorly fitted or top-dose-only effect, or another doubt; inactive = no such curve, though single readings can be large; an effect the other way counts as inactive or inconclusive. % is scaled to controls: 0 for no effect and ±100 for the full control effect.

SMILES	RORg inh	IL1B secr inh	TDP1 cell noCPT	Gal4-VP16 FLuc	ELG1 repair inh	TDP1 cell CPT
COc1cccc(CNC(=O)CCCN2C(=O)C(c3ccccc3)Oc3cccnc32)c1OC (stereo not drawn)	27.4%	-3.0	?	-2.5%	-19.5%	?
Nc1cc(-c2ccc(Br)cc2)nn1Cc1ccccc1	?	-68.8*	-18.1%	1.8%	?	?
C=C(C)C(=O)/C=C/c1ccc(C(F)(F)F)cc1	-25.5%	/	/	4.8%	/	/
COc1ccc(/C=C/c2nc(C#N)c(N3CCN(c4ccccc4)CC3)o2)cc1OC	/	/	-11.9%	/	/	-11.9%
CCN(CC)CCNc1nc(-n2nc(C)cc2C)nc2sc3c(c12)CC(C)(C)OC3	2.24µM*	-25.2	10.3µM*	?	0.0%	?
CCOc1cc(/C=C2/SC(=S)N(Cc3ccccc3)C2=O)ccc1O	/	-6.9	?	/	11.7%	?
COc1cccc(-c2nc(N3CC(C)CC(C)C3)c3ccccc3n2)c1O (stereo not drawn)	22.9%	20.1	?	-3.6%	-25.0%	?
CCOc1ccc(C(=O)Nc2ccc(N3CCN(C(C)=O)CC3)cc2)cc1[N+](=O)[O-]	11.7%	-1.0	?	-0.3%	-27.8%	?
O=C(NC(Cc1ccccc1)c1nc2ccccc2[nH]1)c1cccc([N+](=O)[O-])c1 (stereo not drawn)	-1.9%	-15.5	?	-4.1%	1.7%	20.6µM*
CCN(CC)CCNC(=O)c1cccc(NC(=O)C(=O)c2ccccc2NC(C)=O)c1	-4.2%	-19.9	24.3%	4.6%	?	9.9%
CCN(CCC(=O)O)c1ccc(/C=C/c2ccnc3ccccc23)cc1	/	/	?	/	/	2.3%
Cc1ccc(OCCNC(=O)C2CC(=O)N(Cc3ccccc3)C2)cc1 (stereo not drawn)	/	19.7	0.4%	/	2.8%	0.9%
Cc1ccc(-c2noc(CSc3nnc(C)n3-c3ccc(F)cc3)n2)cc1	/	/	-18.0%	/	/	-18.4%
COc1ccccc1C(=O)NC(=O)Nc1nc(-c2ccccc2)cc(C(F)(F)F)n1	-20.6%	-23.6	?	-1.8%	2.9%	14.6µM*
CC1(C(=O)Nc2cccc(OC(F)(F)F)c2)Cc2c(-c3cccc(C(N)=O)c3)ccnc2O1 (stereo not drawn)	/	16.6	20.6µM*	/	/	?
O=C(CCCN1C(=O)c2cccc3cccc(c23)C1=O)N1CCN(c2ccccc2)CC1	12.0%	-10.8	?	-10.6%	?	?
Cc1c(Cl)cccc1-c1ccc(/C=C(\C#N)c2nc3ccccc3[nH]2)o1	/	/	4.11µM*	/	/	10.3µM*
CCNC(=O)C1(C)CCN(C(=O)c2ccccc2OC(F)(F)F)C1 (stereo not drawn)	/	13.5	1.1%	/	/	-9.3%
O=C(Nc1ccccc1N1CCOCC1)c1ccc([N+](=O)[O-])o1	10.8%	-1.3	14.6µM*	-11.2%	-2.7%	11.6µM*
CCN1CCN(C(c2ccc(SC)cc2)c2c(O)cc(C)n(Cc3ccco3)c2=O)CC1 (stereo not drawn)	/	/	-3.8%	/	/	-23.2%
CC[C@H](C)[C@H]1O[C@]2(CC[C@@H]1C)C[C@@H]1C[C@@H](C/C=C(\C)[C@@H](O[C@H]3C[C@H](OC)[C@@H](O[C@H]4C[C@H](OC)[C@@H](O)[C@H](C)O4)[C@H](C)O3)[C@@H](C)/C=C/C=C3\CO[C@@H]4[C@H](O)C(C)=C[C@@H](C(=O)O1)[C@]34O)O2	/	/	?	/	/	10.6µM*
Cc1nc2ccc(Cl)cc2nc(C)/c1=N\O	?	4.6	?	8.1%	?	?
O=C(COc1ncnc2ccccc12)NC1CCCCC1	/	-10.3	6.9%	/	0.0%	-3.5%
O=c1[nH]c2cc([N+](=O)[O-])ccc2c2cc(Br)ccc12	/	24.9	?	/	/	-9.3%
O=C(CCC1CCCN(C(=O)c2ccco2)C1)NCc1ccccc1F (stereo not drawn)	26.4%	24.0	?	19.5%	-4.4%	18.4µM*
SMILES	RORg inh	IL1B secr inh	TDP1 cell noCPT	Gal4-VP16 FLuc	ELG1 repair inh	TDP1 cell CPT
OCCN1CCN(CC(O)COCCOc2ccc(Br)cc2)CC1 (stereo not drawn)	-13.0%	13.2	23.1µM*	-9.8%	24.4%	?
COC(=O)N1CCC2(CCCN(Cc3ccccc3)C2)CC1	5.8%	/	-12.4%	-17.2%	/	19.4%
CC[C@@]1(C(=O)OC)N[C@H](CN(C)S(=O)(=O)c2ccc(C(C)(C)C)cc2)[C@@H]2C(=O)N(C)C(=O)[C@@H]21	/	10.0	?	/	-6.6%	-28.2%
Cc1ccc(/C=C(\C#N)c2nc3ccccc3[nH]2)s1	?	-9.7	-14.2%	10µM*	?	2.4%
CCNc1ncc2nc(-c3cc(F)cc(F)c3)c(=O)n(Cc3ccc(F)cc3)c2n1	8.6%	/	1.4%	-4.2%	/	-3.9%
O=C(O)c1ccc(/C=C2/SC(=S)N(Cc3ccccc3)C2=O)cc1	38.0%	20.2	18.2%	6.8%	-2.7%	-23.5%
CCS(=O)(=O)N1CCC(C(=O)NCCc2ccc(C)cc2)CC1	-6.9%	14.5	-4.4%	-7.5%	15.4%	-0.3%
CCCNC(=O)c1cnc2sc(N3CCCCCC3)nn2c1=O	/	/	?	/	/	-23.0%
COc1ccc(NS(=O)(=O)c2cc(NC(=O)c3ccc(Cl)cc3)ccc2N2CCOCC2)cc1	/	-25.9	2.31µM*	/	9.2µM*	2.59µM*
CC(C)c1ccc(O)c(NC(=S)NC(=O)c2cccnc2)c1	0.708µM*	11.7	18.4µM*	1.41µM*	-4.9%	4.61µM*
Cc1ccc(NC(=O)c2c(C(F)(F)F)nn(C)c2SCc2cccc(C(F)(F)F)c2)cc1C	-37.3%	-21.5	4.11µM*	?	?	7.31µM*
Cc1ccc(OCc2n[nH]c(=S)n2C2CCCCC2)cc1	1.41µM*	37.0	18.4µM*	3.55µM*	-1.8%	29.1µM*
CN(C)c1ccc(/C=N\NC(=S)SCN2C(=O)C3CCC(C)(C2=O)C3(C)C)cc1 (stereo not drawn)	0.316µM*	-2.7	?	?	?	-3.3%
CCn1c(CN2c3ccccc3Sc3ccccc32)n[nH]c1=S	2.82µM*	-13.6	-28.4%	?	-1.9%	-23.5%
Cc1ccc(C(=O)CSC2=C(C#N)C(c3ccco3)C3=C(CCCC3=O)N2)cc1 (stereo not drawn)	31.6%	0.0	3.26µM*	-3.1%	6.51µM*	3.26µM*
CCOC(=O)C1=CNS(=O)(=O)NC1c1ccc(C)cc1 (stereo not drawn)	/	1.3	6.2%	/	1.8%	3.6%
Fc1ccc(Nc2nc(NCc3ccco3)nc3nccnc23)cc1	/	/	-28.8%	/	/	-25.0%
CC(C)CNc1nc(Oc2ccc(OCC(N)=O)nn2)nc(N2CCOCC2)n1	/	/	-5.3%	/	/	-24.1%
COc1ccc(NC(=S)NC(NC(=O)c2cccc(C)c2)C(Cl)(Cl)Cl)c([N+](=O)[O-])c1 (stereo not drawn)	-3.2%	-9.5	?	-5.0%	?	?
CC(C)CNS(=O)(=O)c1cc(C(=O)OCC(=O)c2ccc3c(c2)OCCO3)c(Cl)cc1Cl	36.1%	-239.7*	?	10.8%	-1.8%	-21.1%
Cc1nc(Nc2cccc(O)c2)c2oc3ccccc3c2n1	-2.8%	11.3	13µM*	-2.4%	14.8%	?
Cn1nc(C(C)(C)C)cc1C(=O)N1CCCCC1c1cc(C(=O)Nc2cccc(C#N)c2)no1 (stereo not drawn)	/	7.2	16.4µM*	/	/	20.6µM*
Cc1nc2ccc(NC(=O)c3ccccc3)cc2s1	14.2%	-12.4	16.3%	3.5%	?	?
Cc1nc(N2N=C3/C(=C/c4ccc(F)cc4)CCCC3C2c2ccc(F)cc2)sc1C(=O)N(C)C (stereo not drawn)	-0.3%	-2.3	29.1µM*	?	?	?

Source: PubChem
